Values joined by “and” are separate entries in the source; they are usually repeats but may differ in a detail not shown here. Equal entries are not always repeated. The whole screen tested about 310,000 compounds, of which about 11,000 (3.5%) were called active. Roughly 4% stayed inconclusive and do not appear here. The entries come from a sample that favours actives as a whole. A number with no mark means an inactive call. Calls come from the whole dose curve; as a rule, active = well fitted inhibition curve with a large enough effect; inconclusive = small, poorly fitted or top-dose-only effect, or another doubt; inactive = no such curve, though single readings can be large or run the other way.
Target: 4'-phosphopantetheinyl transferase ffp (Bacillus subtilis) (UniProt Q9F4F7)
Assay: qHTS Assay for Inhibitors of Bacillus subtilis Sfp phosphopantetheinyl transferase (PPTase);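 note: the enzyme is Sfp with the accession as filed and its product quenches rhodamine fluorescence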;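 for largest response in the series, negative = inhibition: 0% = enzyme reaction without inhibitor and -100% = no enzyme wells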
Settings: Biochemical Sfp PPTase activity
Summary of the method: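 With Hepes-Na pH 7.6 buffer containing 10 mM MgCl2, Sfp (15 nM) modified BHQ-2-YbbR (12.5 uM) using rhodamine-CoA (5 uM). Two reads 30 minutes apart at 525/598 nm yielded each well's rate.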
Potency is the fitted concentration of half-maximal effect.

Compared with `CN1CCN(C(=O)O[C@@H]2c3nccnc3C(=O)N2c2ccc(Cl)cn2)CC1`, `CN(C)C(=O)Oc1cc(=O)n2c3c(cccc13)CCC2` is higher in largest response in the series, negative = inhibition: -8.07% for the first, 10.3% for the second.

Compared with `CC(=C1C(=O)c2ccccc2C1=O)N1CCN(CCN=Cc2c(O)n(C)c(=O)n(C)c2=O)CC1`, `CCc1nnc(NS(=O)(=O)c2ccc(N=Cc3c(O)n(-c4ccccc4)c(=O)[nH]c3=O)cc2)s1` is lower in largest response in the series, negative = inhibition: 10.2% for the first, -8.17% for the second.

First: CN1C2CC3CC1C(O3)C2O (stereo not drawn)
Second: CCN1CC2C3CCC(C)(O3)C2C1 (stereo not drawn)
The largest response in the series, negative = inhibition of the first is lower: -0.102% for the first, 13.8% for the second.

First: C[C@H]1CC[C@@]2(NC1)O[C@@H]1C[C@H]3[C@@H]4CC=C5C[C@@H](O)CC[C@]5(C)[C@@H]4CC[C@]3(C)[C@@H]1[C@@H]2C
Second: C=CCN1CCC2(C)c3cc(O)ccc3CC1[C@@H]2C (stereo partly drawn)
The largest response in the series, negative = inhibition of the first is higher: 7.1% for the first, 3.98% for the second.

Going from `COc1ccc(NC(=O)N2CCC3(CC2)OCCO3)c(OC)c1` to `CCOC(=O)c1c(C)c(C(=O)N2CCC3(CC2)OCCO3)c(C)n1CC`, the largest response in the series, negative = inhibition rises from -7.26% to -3.49%.

First: CO[C@H]1[C@@H](O)[C@@H](C)O[C@H](O[C@H]2[C@H](Oc3cccc4c(O)c5c(=O)oc6ccc(C)c7c(=O)oc(c34)c5c67)O[C@H](C)[C@H](O)[C@@H]2O)[C@@H]1O
Second: Cc1c(C(=O)O)cccc1-n1c(C)cc(/C=C2\C(=O)NC(=O)N(c3ccc4c(c3)OCO4)C2=O)c1C
The largest response in the series, negative = inhibition of the first is lower: -22.5% for the first, -16.8% for the second.

Going from `CN(C)C(=O)Oc1cc(OC(=O)N(C)C)cc(C(O)CNC(C)(C)C)c1` (stereo not drawn) to `CN(C)C(=O)Oc1ccc2c(c1)O/C(=C\c1ccccc1)C2=O`, the largest response in the series, negative = inhibition falls from 2.1% to 2.07%.

First: CC[C@]1(O)C(=O)OCc2c1cc1n(c2=O)Cc2cc3ccccc3nc2-1
Second: O=c1c2ccccc2nc(/C=C/c2ccc(F)cc2)n1-c1ccccc1O
The largest response in the series, negative = inhibition of the first is higher: 6.01% for the first, -2% for the second.

First: COP(=O)(NS(=O)(=O)c1ccccc1)OC
Second: CCC1(c2ccccc2)C(=O)NC(=O)N(C)C1=O (stereo not drawn)
The largest response in the series, negative = inhibition of the first is higher: 17.4% for the first, 9.18% for the second.

Compared with `Cc1cc(C)cc(NC(=S)NC2CC3CCCC(C2)N3Cc2cccs2)c1` (stereo not drawn), `COc1ccccc1NC(=O)N1C[C@@H]2C[C@@H](C1)c1cccc(=O)n1C2` is lower in largest response in the series, negative = inhibition: 14.7% for the first, 13.6% for the second.

Going from `CC(C)Oc1cccc(C(=O)C2CCCN(C3CCOCC3)C2)c1` (stereo not drawn) to `O=C(Cc1ccccc1)N1CCN(C2CCCCCC2)CC1`, the largest response in the series, negative = inhibition falls from 17.1% to -9.44%.

Going from `CCN(CC)c1nc(C)cc(OP(=S)(OC)OC)n1` to `CCOP(=O)(OCC)C(O)c1ccc(OC)cc1OC` (stereo not drawn), the largest response in the series, negative = inhibition rises from 6.37% to 9.04%.

Compared with `O=c1c2ccccc2nc(-c2ccco2)n1-c1ccc(Br)cn1`, `CN(c1ccccc1)c1ccc([N+](=O)[O-])c2nonc12` is lower in largest response in the series, negative = inhibition: -3.04% for the first, -10.3% for the second.

First: O=C(N/N=C/c1c(O)n(C2CC2)c(=S)[nH]c1=O)c1ccccc1Cl
Second: O=C(CCN1CCCCC1)NCC(=O)Nc1ccc(Br)cc1C(=O)c1ccccc1
The largest response in the series, negative = inhibition of the first is higher: 9.37% for the first, -17.5% for the second.

Going from `CC(C)(C)c1ccc(OC(=O)N2CCCCC2)cc1` to `O=C(Nc1cccc(F)c1)N1CC[C@@]2(CCCN(C(=O)Oc3ccccc3)C2)C1`, the largest response in the series, negative = inhibition falls from -1.08% to -5.07%.

Going from `N[C@H](C(=O)O)c1cc(=O)[nH]o1` to `CCNC[C@H](O)c1cccc(O)c1`, the largest response in the series, negative = inhibition rises from 2.79% to 18.1%.

Going from `O=[N+]([O-])c1ccc(C2C3C(c4ccccc4)=NC4(CCCCC4)N32)cc1` (stereo not drawn) to `CNP1(NC)=Nc2nn(-c3ccccc3)c(N)c2C(c2ccccc2)=N1`, the largest response in the series, negative = inhibition rises from -4.07% to 2.05%.

First: c1csc(CN2CC3(CCNCC3)C2)n1
Second: CC(C)CN1CCN(Cc2ccccc2C(F)(F)F)CC1CCO (stereo not drawn)
The largest response in the series, negative = inhibition of the first is higher: 12.2% for the first, 6.48% for the second.

Compared with `C=CCN(CC=C)C(=O)Nc1ccc(OCC)cc1`, `COc1ccc2[nH]cc(CCNCc3ccc(Br)cc3)c2c1` is lower in largest response in the series, negative = inhibition: 0.3% for the first, -23.1% for the second.

For `Nc1ccc(-c2ccc(N)c(N)c2)cc1N`, the largest response in the series, negative = inhibition was -2.55%.

For `Fc1ccc(C(OCCN2CCN(C/C=C\c3ccccc3)CC2)c2ccc(F)cc2)cc1`, the Potency was 89.1 µM (active).
For `O=C1NC(=O)N(Cc2ccco2)C(=O)/C1=C\c1cccn1CCOc1ccccc1`, the Potency was 20 µM (active).
In the case of `O=C1NC(=O)N(Cc2ccco2)C(=O)/C1=C\c1ccc(-c2ccc(F)cc2)o1`, the Potency is reported as 31.6 µM (active).
For `O=c1c2ccccc2nc(/C=C/c2ccco2)n1-c1ccccc1O`, the Potency was 10 µM (active).
`N[C@H](Cc1o[nH]c(=O)c1Cl)C(=O)O` was tested, and the Potency was 79.4 µM (active).
For `C=CCN1C(=O)NC(=O)/C(=C/c2ccc(OCC(=O)Nc3ccc(C)cc3)cc2)C1=O`, the Potency was 35.5 µM (active).
`Cc1noc(C)c1CSc1nc2cc(S(=O)(=O)N3CCOCC3)ccc2o1` was tested, and the Potency was 20 µM (active).
For `Cc1nc2ccccn2c1P(=S)(N1CCCCC1)N1CCCCC1`, the Potency was 56.2 µM (active).
For `Cc1cccc(N2C(=O)NC(=O)/C(=C\c3cnn(-c4ccccc4)c3)C2=O)c1`, the Potency was 39.8 µM (active).
For `COC(=O)N(c1ccc(OC)cc1)P1(=S)OCCC(C)O1` (stereo not drawn), the Potency was 12.6 µM (active).
`C[C@@H]1C[C@@H]2O[C@H]2/C=C\C=C\C(=O)Cc2c(Cl)c(O)cc(O)c2C(=O)O1` was tested, and the Potency was 15.8 µM (active).

For `C[C@]12CC[C@H](O)C[C@@H]1CC[C@H]1[C@H]2CC[C@]2(C)C(=O)CC[C@@H]12`, the largest response in the series, negative = inhibition was -1.51% and 34.7% and 1.49%.
For `CC[N+]1(C)CCCC(OC(=O)C(O)(c2ccccc2)c2ccccc2)C1` (stereo not drawn), the largest response in the series, negative = inhibition was 15.8% and 11.5%.
In the case of `CN=C(NC#N)NCCSCc1nc[nH]c1C`, the largest response in the series, negative = inhibition is reported as 5.33% and -12.8% and 5.86%.
